Rows were chosen to be rich in hits. Some 19% of all compounds tested hit in one or more screens of this group.
DT40 TDP1 CPT: qHTS for Inhibitors of human tyrosyl-DNA phosphodiesterase 1 (TDP1): qHTS in cells in presence of CPT. chicken DT40 Tdp1-/-;hTDP1 cells + 20 nM CPT, ATP luminescence, 48 h. Potency, µM (doses to about 46.2 µM), most hits filed as inhibitors. 420,000 tested, 12% active. AID 686979, 2013; further: nearly all actives have a fitted effect of over 55% in size
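Chicken DT40 Tdp1-/- cells stably complemented with human TDP1 were seeded at 400 cells/well in medium containing 20 nM camptothecin, exposed to pin-transferred compounds, and grown at 37 °C for at least 48 hr. Viability was read as ATP luminescence.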
HT1080-NT tox: qHTS for induction of synthetic lethality in tumor cells producing 2HG: qHTS for the HT-1080-NT fibrosarcoma cell line. HT-1080-NT fibrosarcoma viability, CellTiter-Glo ATP luminescence, 48 h. Potency, µM (highest dose often 46.1 µM), hits mostly cytotoxic. 360,000 tested, 1.6% active. AID 686970, 2013;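 further: NT is the 2HG producing partner of a matched IDH1 knockdown line; nearly all actives have a fitted effect of over 55% in size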
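Compounds were tested in concentration-response format on HT-1080-NT cells for 48 hours at 37 degrees C. Cell viability came from CellTiter-Glo luminescence; curves were classified by r2, response magnitude and activity.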
DT40 TDP1 no CPT: qHTS for Inhibitors of human tyrosyl-DNA phosphodiesterase 1 (TDP1): qHTS in cells in absence of CPT; DT40 Tdp1-/- hTDP1 cells, no CPT, ATP luminescence, 48 h; Potency, µM (top dose mostly 46.2 µM), most hits filed as inhibitors; 420,000 tested, 15% active; further: nearly all actives have a fitted effect of over 55% in size
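Stably hTDP1-transfected Tdp1-null chicken DT40 cells were treated with library compounds minus camptothecin and grown for at least 48 hr at 37 °C, after which cellular ATP was quantified by luminescence.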
HT1080 IDH1KD tx: qHTS for induction of synthetic lethality in tumor cells producing 2HG: qHTS for the HT-1080-IDH1KD cell line; HT-1080 IDH1 knockdown viability, ATP luminescence, 48 h; 360,000 tested, 2% active; AID 686971, 2013; Potency, µM (top dose mostly 46.1 µM), hits mostly cytotoxic
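After a 2 h attachment period, IDH1KD HT-1080 cells took pin-transferred compound for 48 h at 37 °C; ATP-based luminescence after 10 min room-temperature reagent incubation reported viability.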
IL1B secr inh: qHTS for Inhibitors of Inflammasome Signaling: IL-1-beta AlphaLISA Primary Screen. THP-1 LPS/ATP IL-1B secretion, AlphaLISA, 16 h; active compounds read low. activity change, % at 57.5 µM. 360,000 tested, 4.7% active. AID 743279, 2014; in the data active means activity change below about -50%; inconclusive means mostly about -30% to -49%
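Secreted IL-1B measured by AlphaLISA bead assay after 16 h compound exposure of THP-1 cells; compounds (final up to 57.5 uM) added 1 h before LPS (250 ng/mL) and ATP (1.25 mM) stimulation; lower signal means less secretion.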
Each line names hits and unclear results; the compound was inactive in the other large screens. Unless noted, the call rests on the fitted dose curve; in most records, active means well fitted curve in the direction sought with a large enough effect; inconclusive means small, poorly fitted or top-dose-only effect, or another doubt; inactive means no such curve, though single readings can be large; an effect the other way counts as inactive or inconclusive.

O=C(c1ccc2c(c1)N(Cc1cccc(Cl)c1)C(=O)c1ccccc1S2(=O)=O)N1CCN(c2cccc(C(F)(F)F)c2)CC1	DT40 TDP1 no CPT inconclusive (no result: HT1080-NT tox, HT1080 IDH1KD tx, IL1B secr inh)
CCCc1nc2sc3ccccc3c(=O)c2c(=O)n1Cc1ccc(OC)cc1	DT40 TDP1 CPT 13µM, DT40 TDP1 no CPT 20.6µM
COc1ccc(C2=NOC(C)(c3nnc(-c4ccc(Cl)cc4)o3)C2)cc1 (configuration not stated)	none
Nc1c(NCCN2CCCCC2)c2ccccc2oc1=O	DT40 TDP1 CPT 14.6µM, DT40 TDP1 no CPT 16.4µM
Cc1cccc(-c2nnc(SCC(=O)NC3CC3)n2C)c1	none
Cc1ccc2nc3n(c(=O)c2c1)-c1cc2ccccc2cc1C(=O)NC3Cc1ccccc1 (configuration not stated)	DT40 TDP1 CPT 23µM, HT1080-NT tox inconclusive, DT40 TDP1 no CPT 16µM, HT1080 IDH1KD tx 15µM
COc1cc(OC)c(-c2cc(C(=O)O)ccc2OC)c(OC)c1	none
c1ccc(NC2=NCCCCS2)cc1	none
O=c1[nH]c2ccccc2n1C1=CCNCC1	none
COc1ccccc1Cc1c(-c2ccco2)nc2ccc(C)cn12	DT40 TDP1 CPT 8.2µM, HT1080-NT tox inconclusive, DT40 TDP1 no CPT 8.2µM, HT1080 IDH1KD tx inconclusive, IL1B secr inh inconclusive
O=C(CCCOc1ccccc1)N1CCN(S(=O)(=O)c2cccs2)CC1	none
CC(=O)c1ccc(N2CCN(S(=O)(=O)c3ccc(-c4cnc(C5CC5)o4)cc3)CC2)cc1	DT40 TDP1 CPT 3.26µM, HT1080-NT tox 14.6µM, DT40 TDP1 no CPT inconclusive, HT1080 IDH1KD tx 20.6µM
N#Cc1c(NC(=O)/C=C/c2ccco2)sc2c1CCCC2	DT40 TDP1 CPT 0.23µM, HT1080-NT tox 0.58µM, DT40 TDP1 no CPT 0.41µM, HT1080 IDH1KD tx inconclusive
CCC(C)NC(=O)c1sc2nc(C)c(C(=O)Nc3ccc(C)cc3C)c(-c3ccc(Cl)cc3)c2c1N (configuration not stated)	DT40 TDP1 CPT 23µM, DT40 TDP1 no CPT inconclusive (no result: HT1080-NT tox, HT1080 IDH1KD tx, IL1B secr inh)
CCN(CC)CCCNc1ccc(-c2nnc(-c3ccc(OCC(C)C)cc3)o2)cn1	DT40 TDP1 CPT 2.9µM, DT40 TDP1 no CPT 2.9µM, HT1080 IDH1KD tx inconclusive, IL1B secr inh -51
COCc1ccc(C(=O)NC2CCSc3ccccc32)cc1 (configuration not stated)	DT40 TDP1 no CPT inconclusive
CC(=O)N1CCN(CC(=O)Nc2cc(F)ccc2C)CC1	none
COc1cc(/C=C/C(=O)c2ccc3c(c2)OCCO3)cc(OC)c1OC	DT40 TDP1 CPT inconclusive, DT40 TDP1 no CPT inconclusive, HT1080 IDH1KD tx inconclusive, IL1B secr inh -94.2
O=C(c1ccc2c(c1)N(Cc1c(F)cccc1Cl)C(=O)c1ccccc1S2)N1CCCC1	DT40 TDP1 CPT inconclusive, DT40 TDP1 no CPT 23µM (no result: HT1080-NT tox, HT1080 IDH1KD tx, IL1B secr inh)
C[C@]12c3[nH]c4ccccc4c3CCN1C(=O)C(CC(=O)NCCc1ccccn1)C[C@@H]2C(=O)N1CCCCC1 (some centres not stated)	DT40 TDP1 no CPT inconclusive
CC(C)OCCCNC(=O)c1ccc2c(=O)n(Cc3ccc4c(c3)OCO4)c(=S)[nH]c2c1	none
O=CNc1ccc2c(c1)Cc1cc([N+](=O)[O-])ccc1-2	DT40 TDP1 CPT inconclusive, HT1080-NT tox 5.8µM, DT40 TDP1 no CPT 13µM, HT1080 IDH1KD tx 5.2µM, IL1B secr inh -55
O=C(NC1CCCCC1)c1ccc2ccccc2c1	DT40 TDP1 no CPT inconclusive
O=C(COC(=O)c1ccc([N+](=O)[O-])o1)Nc1ncc(Cl)cc1Cl	none
